Source: ChEMBL document CHEMBL1961873, “Compounds: GSK PKIS; Assays: Nanosyn kinase panel” (2012)

Legend:
[1] = target: Tyrosine-protein kinase SYK (Homo sapiens) (UniProt P43405); details: at 1 µM
[2] = target: T1, Tyrosine-protein kinase Tec (Homo sapiens) (UniProt P42680); details: at 0.1 µM
T1 sequence (whole entry): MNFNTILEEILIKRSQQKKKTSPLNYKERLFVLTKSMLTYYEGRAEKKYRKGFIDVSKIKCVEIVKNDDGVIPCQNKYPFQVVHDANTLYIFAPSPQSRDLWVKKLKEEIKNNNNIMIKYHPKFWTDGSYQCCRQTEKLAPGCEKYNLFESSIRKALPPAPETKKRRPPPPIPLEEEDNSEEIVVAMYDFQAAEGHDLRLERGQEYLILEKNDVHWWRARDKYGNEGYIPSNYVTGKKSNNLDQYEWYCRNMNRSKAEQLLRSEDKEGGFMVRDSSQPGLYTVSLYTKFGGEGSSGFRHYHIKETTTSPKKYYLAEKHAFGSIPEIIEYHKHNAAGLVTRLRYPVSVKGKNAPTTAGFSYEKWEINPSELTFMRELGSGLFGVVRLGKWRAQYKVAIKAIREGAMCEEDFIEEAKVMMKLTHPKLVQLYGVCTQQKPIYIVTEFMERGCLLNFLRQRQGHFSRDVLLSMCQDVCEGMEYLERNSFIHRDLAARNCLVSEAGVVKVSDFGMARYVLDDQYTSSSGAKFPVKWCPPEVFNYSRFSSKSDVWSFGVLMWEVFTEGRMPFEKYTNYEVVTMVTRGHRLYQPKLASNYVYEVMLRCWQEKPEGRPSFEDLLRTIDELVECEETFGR

[3] = target: T1, Tyrosine-protein kinase Tec (Homo sapiens); details: at 1 µM
[4] = target: Angiopoietin-1 receptor (Homo sapiens) (UniProt Q02763); details: at 0.1 µM
[5] = target: Angiopoietin-1 receptor (Homo sapiens) (UniProt Q02763); details: at 1 µM
[6] = target: T2, Non-receptor tyrosine-protein kinase TNK1 (Homo sapiens) (UniProt Q13470); details: at 0.1 µM
T2 sequence (whole entry): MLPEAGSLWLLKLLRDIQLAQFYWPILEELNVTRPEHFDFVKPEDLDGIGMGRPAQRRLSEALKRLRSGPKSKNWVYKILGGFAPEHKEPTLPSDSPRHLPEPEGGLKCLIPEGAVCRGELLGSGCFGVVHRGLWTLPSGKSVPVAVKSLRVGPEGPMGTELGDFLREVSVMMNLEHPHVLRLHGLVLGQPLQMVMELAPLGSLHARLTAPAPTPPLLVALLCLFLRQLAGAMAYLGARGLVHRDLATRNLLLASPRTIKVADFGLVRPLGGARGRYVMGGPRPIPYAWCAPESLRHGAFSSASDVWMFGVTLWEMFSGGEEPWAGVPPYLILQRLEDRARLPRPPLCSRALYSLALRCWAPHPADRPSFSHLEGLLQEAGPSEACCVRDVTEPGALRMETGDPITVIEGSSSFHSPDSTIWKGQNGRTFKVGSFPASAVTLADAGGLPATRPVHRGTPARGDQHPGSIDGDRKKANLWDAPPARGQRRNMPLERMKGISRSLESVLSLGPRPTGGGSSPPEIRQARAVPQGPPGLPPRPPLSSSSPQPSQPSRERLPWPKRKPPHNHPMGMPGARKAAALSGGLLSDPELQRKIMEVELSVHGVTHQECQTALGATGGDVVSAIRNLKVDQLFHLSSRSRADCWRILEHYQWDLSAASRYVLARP

[7] = target: T2, Non-receptor tyrosine-protein kinase TNK1 (Homo sapiens); details: at 1 µM
[8] = target: Activated CDC42 kinase 1 (Homo sapiens) (UniProt Q07912); details: at 0.1 µM
[9] = target: Activated CDC42 kinase 1 (Homo sapiens) (UniProt Q07912); details: at 1 µM
[10] = target: High affinity nerve growth factor receptor (Homo sapiens) (UniProt P04629); details: at 0.1 µM
[11] = target: High affinity nerve growth factor receptor (Homo sapiens) (UniProt P04629); details: at 1 µM
[12] = target: BDNF/NT-3 growth factors receptor (Homo sapiens) (UniProt Q16620); details: at 0.1 µM
[13] = target: BDNF/NT-3 growth factors receptor (Homo sapiens) (UniProt Q16620); details: at 1 µM
[14] = target: NT-3 growth factor receptor (Homo sapiens) (UniProt Q16288); details: at 0.1 µM
[15] = target: NT-3 growth factor receptor (Homo sapiens) (UniProt Q16288); details: at 1 µM
[16] = target: T3, Tyrosine-protein kinase TXK (Homo sapiens) (UniProt P42681); details: at 0.1 µM
T3 sequence (whole entry): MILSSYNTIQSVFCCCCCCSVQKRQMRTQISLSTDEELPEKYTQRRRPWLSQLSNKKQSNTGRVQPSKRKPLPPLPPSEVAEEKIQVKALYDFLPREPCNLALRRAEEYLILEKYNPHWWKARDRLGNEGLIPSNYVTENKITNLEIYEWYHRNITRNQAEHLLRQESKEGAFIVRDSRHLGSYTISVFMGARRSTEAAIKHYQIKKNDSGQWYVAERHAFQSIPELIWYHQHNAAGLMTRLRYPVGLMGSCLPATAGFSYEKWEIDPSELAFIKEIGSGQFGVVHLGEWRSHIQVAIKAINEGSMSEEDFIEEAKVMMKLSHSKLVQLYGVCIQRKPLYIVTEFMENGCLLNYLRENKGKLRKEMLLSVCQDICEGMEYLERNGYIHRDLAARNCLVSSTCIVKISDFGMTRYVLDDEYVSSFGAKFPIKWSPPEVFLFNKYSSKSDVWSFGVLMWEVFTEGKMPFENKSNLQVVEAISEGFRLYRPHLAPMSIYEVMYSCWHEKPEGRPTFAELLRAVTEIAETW

[17] = target: T3, Tyrosine-protein kinase TXK (Homo sapiens); details: at 1 µM
[18] = target: Non-receptor tyrosine-protein kinase TYK2 (Homo sapiens) (UniProt P29597); details: at 0.1 µM;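 also: each value is a mean of the inhibition readings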
[19] = target: T4, Dual specificity protein kinase TTK (Homo sapiens) (UniProt P33981); details: at 1 µM;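 also: reported figures are mean TTK inhibition at 1 µM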
T4 sequence (whole entry): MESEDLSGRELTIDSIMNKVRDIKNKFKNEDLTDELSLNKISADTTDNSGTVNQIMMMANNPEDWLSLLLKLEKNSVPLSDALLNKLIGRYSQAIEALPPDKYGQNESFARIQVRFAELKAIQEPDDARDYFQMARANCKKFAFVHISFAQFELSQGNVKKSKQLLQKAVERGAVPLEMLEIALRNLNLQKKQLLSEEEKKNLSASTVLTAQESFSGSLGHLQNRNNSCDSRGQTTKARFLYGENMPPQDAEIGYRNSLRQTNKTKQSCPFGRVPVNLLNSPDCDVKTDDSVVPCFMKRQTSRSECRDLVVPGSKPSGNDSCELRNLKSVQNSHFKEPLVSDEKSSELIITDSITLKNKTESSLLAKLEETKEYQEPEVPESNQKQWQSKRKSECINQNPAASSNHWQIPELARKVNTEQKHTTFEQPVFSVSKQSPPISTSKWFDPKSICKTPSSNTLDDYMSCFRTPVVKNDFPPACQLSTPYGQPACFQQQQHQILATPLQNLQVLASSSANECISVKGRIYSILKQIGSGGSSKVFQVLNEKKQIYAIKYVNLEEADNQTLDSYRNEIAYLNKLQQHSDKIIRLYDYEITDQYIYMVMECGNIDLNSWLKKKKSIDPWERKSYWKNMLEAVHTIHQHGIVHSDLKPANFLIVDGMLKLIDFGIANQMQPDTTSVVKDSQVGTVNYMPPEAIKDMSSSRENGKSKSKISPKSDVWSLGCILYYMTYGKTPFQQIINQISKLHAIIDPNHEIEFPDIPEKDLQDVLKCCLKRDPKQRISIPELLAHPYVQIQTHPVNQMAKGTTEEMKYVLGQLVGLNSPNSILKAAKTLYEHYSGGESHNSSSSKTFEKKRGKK

[20] = target: T5, Aurora kinase A (Homo sapiens) (UniProt O14965); details: at 0.1 µM;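 also: each reported value is a mean percent inhibition of Aurora-A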
T5 sequence (whole entry): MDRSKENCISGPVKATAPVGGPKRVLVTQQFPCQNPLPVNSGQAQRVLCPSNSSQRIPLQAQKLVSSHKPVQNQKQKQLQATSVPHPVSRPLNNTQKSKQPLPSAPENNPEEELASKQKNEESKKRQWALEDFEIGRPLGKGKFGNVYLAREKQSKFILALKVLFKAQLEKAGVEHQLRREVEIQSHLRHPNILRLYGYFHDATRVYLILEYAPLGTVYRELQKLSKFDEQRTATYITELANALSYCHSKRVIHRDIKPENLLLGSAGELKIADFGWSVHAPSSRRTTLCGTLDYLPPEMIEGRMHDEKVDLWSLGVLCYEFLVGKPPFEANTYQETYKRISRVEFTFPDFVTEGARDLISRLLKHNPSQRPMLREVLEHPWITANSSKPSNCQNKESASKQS

Chain of High affinity nerve growth factor receptor (Homo sapiens) (P04629 33-796 limits assumed): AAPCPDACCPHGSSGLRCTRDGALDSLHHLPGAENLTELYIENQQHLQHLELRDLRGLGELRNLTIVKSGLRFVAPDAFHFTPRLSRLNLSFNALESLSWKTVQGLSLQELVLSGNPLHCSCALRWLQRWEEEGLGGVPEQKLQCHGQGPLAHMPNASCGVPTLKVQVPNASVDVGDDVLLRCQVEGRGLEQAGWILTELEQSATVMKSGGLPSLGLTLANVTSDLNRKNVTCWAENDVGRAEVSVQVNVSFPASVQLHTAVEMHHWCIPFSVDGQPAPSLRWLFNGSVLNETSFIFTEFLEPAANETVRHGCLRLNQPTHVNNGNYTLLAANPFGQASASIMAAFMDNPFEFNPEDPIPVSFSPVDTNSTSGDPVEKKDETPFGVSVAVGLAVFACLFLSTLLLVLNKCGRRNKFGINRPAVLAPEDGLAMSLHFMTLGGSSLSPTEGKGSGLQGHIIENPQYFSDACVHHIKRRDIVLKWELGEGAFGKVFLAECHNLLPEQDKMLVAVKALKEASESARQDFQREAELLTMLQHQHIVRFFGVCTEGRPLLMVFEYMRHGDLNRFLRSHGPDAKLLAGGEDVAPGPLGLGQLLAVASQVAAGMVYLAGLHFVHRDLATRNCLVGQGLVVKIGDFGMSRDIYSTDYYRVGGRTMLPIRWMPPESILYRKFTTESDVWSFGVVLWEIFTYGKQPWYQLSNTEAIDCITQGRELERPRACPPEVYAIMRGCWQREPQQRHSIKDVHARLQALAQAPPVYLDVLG
Chain of NT-3 growth factor receptor (Homo sapiens) (Q16288 32-839 limits assumed): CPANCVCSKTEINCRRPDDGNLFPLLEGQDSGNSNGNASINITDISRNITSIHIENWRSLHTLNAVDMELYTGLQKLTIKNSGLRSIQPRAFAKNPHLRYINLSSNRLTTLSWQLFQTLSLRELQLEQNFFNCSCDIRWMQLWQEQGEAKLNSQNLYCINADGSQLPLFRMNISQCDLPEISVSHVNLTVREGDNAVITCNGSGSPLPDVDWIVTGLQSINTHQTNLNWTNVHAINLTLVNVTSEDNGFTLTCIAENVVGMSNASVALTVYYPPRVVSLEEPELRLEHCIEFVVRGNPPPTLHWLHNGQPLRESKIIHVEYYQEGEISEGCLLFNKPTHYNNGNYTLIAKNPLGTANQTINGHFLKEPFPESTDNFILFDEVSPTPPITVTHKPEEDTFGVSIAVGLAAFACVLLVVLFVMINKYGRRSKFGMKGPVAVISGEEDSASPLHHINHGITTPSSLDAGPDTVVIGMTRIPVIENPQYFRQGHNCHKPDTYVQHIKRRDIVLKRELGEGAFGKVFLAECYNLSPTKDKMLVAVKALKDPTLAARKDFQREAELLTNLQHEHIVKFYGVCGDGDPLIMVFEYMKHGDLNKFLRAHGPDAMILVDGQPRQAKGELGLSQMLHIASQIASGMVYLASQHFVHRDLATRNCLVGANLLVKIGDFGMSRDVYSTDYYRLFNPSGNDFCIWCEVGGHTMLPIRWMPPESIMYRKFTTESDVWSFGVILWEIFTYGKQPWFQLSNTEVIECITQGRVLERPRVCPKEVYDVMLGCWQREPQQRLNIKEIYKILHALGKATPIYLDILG
Chain of BDNF/NT-3 growth factors receptor (Homo sapiens) (Q16620 32-822 limits assumed): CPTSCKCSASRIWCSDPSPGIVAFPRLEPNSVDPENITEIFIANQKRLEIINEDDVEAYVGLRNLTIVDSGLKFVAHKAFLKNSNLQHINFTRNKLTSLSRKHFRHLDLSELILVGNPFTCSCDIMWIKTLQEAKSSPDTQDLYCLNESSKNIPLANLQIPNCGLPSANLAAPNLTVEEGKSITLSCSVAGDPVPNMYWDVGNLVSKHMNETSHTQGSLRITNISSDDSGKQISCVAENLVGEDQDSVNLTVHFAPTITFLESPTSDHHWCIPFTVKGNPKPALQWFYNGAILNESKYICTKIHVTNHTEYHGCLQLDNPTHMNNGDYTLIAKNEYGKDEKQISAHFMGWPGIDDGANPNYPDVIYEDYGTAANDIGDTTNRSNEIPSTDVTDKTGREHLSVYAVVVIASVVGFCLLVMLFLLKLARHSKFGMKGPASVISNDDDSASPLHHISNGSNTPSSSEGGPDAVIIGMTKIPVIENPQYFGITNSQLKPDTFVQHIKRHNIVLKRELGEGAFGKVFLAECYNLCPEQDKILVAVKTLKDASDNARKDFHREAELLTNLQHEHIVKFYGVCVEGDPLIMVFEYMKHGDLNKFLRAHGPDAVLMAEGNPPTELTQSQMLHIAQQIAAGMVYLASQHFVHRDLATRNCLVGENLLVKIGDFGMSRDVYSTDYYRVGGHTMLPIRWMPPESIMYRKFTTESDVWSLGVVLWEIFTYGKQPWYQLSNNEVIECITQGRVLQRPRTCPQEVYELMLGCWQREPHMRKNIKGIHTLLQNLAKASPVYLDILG
Chain of Non-receptor tyrosine-protein kinase TYK2 (Homo sapiens) (P29597 whole entry): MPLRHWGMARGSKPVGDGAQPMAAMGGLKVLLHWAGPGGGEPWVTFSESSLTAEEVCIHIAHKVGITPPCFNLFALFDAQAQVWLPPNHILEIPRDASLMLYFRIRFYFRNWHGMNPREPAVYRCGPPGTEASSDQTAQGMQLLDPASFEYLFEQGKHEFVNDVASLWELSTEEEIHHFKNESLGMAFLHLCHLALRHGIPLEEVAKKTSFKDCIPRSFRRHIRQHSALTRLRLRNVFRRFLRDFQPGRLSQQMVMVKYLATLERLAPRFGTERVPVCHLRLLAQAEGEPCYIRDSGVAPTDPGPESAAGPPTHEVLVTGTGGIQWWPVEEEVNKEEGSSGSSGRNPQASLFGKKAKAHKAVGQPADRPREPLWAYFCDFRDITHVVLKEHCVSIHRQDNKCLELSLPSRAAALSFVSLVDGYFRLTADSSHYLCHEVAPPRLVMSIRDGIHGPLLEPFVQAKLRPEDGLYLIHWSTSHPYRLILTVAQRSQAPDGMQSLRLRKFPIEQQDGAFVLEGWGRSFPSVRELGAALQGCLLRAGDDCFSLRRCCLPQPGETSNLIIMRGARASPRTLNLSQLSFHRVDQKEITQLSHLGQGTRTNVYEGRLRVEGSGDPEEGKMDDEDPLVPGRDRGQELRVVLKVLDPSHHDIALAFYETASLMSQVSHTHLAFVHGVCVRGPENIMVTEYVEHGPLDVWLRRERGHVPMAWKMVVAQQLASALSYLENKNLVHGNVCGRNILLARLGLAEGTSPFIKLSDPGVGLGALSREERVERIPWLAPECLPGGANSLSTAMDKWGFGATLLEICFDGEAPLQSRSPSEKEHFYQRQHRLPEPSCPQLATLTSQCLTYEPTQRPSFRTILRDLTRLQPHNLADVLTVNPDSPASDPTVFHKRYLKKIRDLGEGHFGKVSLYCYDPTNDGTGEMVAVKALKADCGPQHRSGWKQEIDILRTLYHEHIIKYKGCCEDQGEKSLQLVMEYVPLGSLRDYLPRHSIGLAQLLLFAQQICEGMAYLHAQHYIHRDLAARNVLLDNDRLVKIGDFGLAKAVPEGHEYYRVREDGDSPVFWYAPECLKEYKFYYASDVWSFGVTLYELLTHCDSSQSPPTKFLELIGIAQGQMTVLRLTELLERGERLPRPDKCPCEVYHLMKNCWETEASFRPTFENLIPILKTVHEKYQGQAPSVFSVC
Chain of Activated CDC42 kinase 1 (Homo sapiens) (Q07912 whole entry, looked up): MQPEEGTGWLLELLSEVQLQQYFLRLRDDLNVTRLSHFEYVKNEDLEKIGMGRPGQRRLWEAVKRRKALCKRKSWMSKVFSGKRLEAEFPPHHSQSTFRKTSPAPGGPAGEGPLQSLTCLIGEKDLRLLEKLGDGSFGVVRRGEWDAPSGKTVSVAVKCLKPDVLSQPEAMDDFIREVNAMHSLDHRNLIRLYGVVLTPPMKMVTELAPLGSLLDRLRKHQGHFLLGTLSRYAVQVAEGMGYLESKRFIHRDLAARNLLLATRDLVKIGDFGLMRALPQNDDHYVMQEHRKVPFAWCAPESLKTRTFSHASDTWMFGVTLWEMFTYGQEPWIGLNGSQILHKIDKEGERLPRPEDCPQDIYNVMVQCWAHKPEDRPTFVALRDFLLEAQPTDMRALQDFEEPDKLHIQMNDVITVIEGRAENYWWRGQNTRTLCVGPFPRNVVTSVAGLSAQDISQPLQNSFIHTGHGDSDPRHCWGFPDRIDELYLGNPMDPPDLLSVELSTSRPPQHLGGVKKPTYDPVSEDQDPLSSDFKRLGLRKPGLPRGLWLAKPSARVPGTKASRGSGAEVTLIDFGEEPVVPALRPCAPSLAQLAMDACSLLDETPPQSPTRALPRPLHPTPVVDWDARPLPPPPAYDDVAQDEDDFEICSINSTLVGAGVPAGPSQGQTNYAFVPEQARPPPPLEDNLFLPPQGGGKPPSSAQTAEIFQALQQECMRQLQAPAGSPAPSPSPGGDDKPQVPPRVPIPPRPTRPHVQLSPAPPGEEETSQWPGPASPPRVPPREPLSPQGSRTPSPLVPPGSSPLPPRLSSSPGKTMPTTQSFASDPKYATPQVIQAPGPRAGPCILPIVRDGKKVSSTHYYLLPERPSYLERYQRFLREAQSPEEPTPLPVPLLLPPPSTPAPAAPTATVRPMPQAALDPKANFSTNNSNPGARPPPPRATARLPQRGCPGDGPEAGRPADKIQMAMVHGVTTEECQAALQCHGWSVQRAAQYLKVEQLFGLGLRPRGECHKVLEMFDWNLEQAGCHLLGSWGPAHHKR

SMILES	inhibition [1] [%]	inhibition [2] [%]	inhibition [3] [%]	inhibition [4] [%]	inhibition [5] [%]	inhibition [6] [%]	inhibition [7] [%]	inhibition [8] [%]	inhibition [9] [%]	inhibition [10] [%]	inhibition [11] [%]	inhibition [12] [%]	inhibition [13] [%]	inhibition [14] [%]	inhibition [15] [%]	inhibition [16] [%]	inhibition [17] [%]	inhibition [18] [%]	inhibition [19] [%]	inhibition [20] [%]
Clc1ccc(-c2nn3ncccc3c2-c2ccnc(Nc3ccccc3)n2)cc1	2.04	2.78	15.2	3.84	18.5	-6.06	11.2	0.77	4.09	3.46	6	2.34	3.72	1.69	2.21	3.54	14.9	0.28	4.5	0.9
FC(F)(F)c1cccc(-c2nn3ncccc3c2-c2ccnc(Nc3ccc4c(c3)OCCO4)n2)c1	-1.91	4.21	15.5	4.09	10.6	1.44	5.7	0.31	0.47	1.71	3.48	1.94	3.39	0.62	3.72	3.11	9	-2.27	14.6	2.64
CNC(=O)c1cccc(C#Cc2cncnc2Nc2ccc(OCc3cccc(F)c3)c(Cl)c2)c1	0.47	0.86	2.99	-0.1	2.32	-0.06	10.8	-0.6	0.21	-0.85	0.53	2.25	1.08	0.94	2.86	1.86	3.33	-0.77	9.1	2.9
